Publication PMC5540273 (PLoS ONE, 2017)

Experiments:
[1] = system: ULK1
[2] = system: AAK1; conditions: concentration: 1 μM, replicates: in singlicate; n = 1
[3] = system: ABL1-nonphosphorylated; conditions: concentration: 1 μM, replicates: in singlicate; n = 1
[4] = system: ABL1-phosphorylated; conditions: concentration: 1 μM, replicates: in singlicate; n = 1
[5] = system: T1, p38-alpha
T1 construct: gene MAPK14

[6] = system: TSSK3
[7] = system: T2, TRKA
T2 construct: gene NTRK1

[8] = system: TYK2(JH2domain-pseudokinase)
[9] = system: TNIK
[10] = system: TYK2(JH1domain-catalytic)
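Throughout, for %Inh: KINOMEscan kinase panel screen.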
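Throughout, for Kd: kd values determined as follow-up on hits from a single-replicate KINOMEscan panel screen.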

## CCCc1ccc(S(=O)(=O)NC2CCN(c3ccnc(Nc4ccc(OC)cc4)n3)C2)cc1 (stereo not shown) [GSK1379737]
[1]
  Kd: > 10000 nM
[2]
  %Inh: 0%
[3]
  %Inh: 0%
[4]
  %Inh: 0%

## NC(=O)c1sc(-n2cnc3ccccc32)cc1OCc1ccccc1F [GSK1024306]
[5]
  Kd: 280 nM
[2]
  %Inh: 45%
[3]
  %Inh: 0%
[4]
  %Inh: 0%

## Nc1n[nH]c2nnc(-c3ccccc3)cc12 [SB-517389]
[6]
  Kd: > 10000 nM
[2]
  %Inh: 16%
[3]
  %Inh: 11%
[4]
  %Inh: 5%

## Cl.Cl.c1ccc(-c2cc3ccncc3cc2OC2CCNCC2)cc1 [GSK1122999]
[2]
  %Inh: 27%
[3]
  %Inh: 0%
[4]
  %Inh: 0%

## Oc1ccc2ncnc(Nc3ccc(OCc4ccccc4)cc3)c2c1 [GI262866]
[2]
  %Inh: 0%
[3]
  %Inh: 0%
[4]
  %Inh: 0%

## CC(=O)Nc1n[nH]c2ncc(-c3ccccc3)cc12 [SB-548492]
[7]
  Kd: 2500 nM
[8]
  Kd: 580 nM
[2]
  %Inh: 0%
[3]
  %Inh: 49%
[4]
  %Inh: 20%

## CCC(CC)(CC)n1cnc2c(N)ncnc21 [SKF-97620]
[9]
  Kd: > 10000 nM
[2]
  %Inh: 0%
[3]
  %Inh: 27%
[4]
  %Inh: 6%

## Nc1nc(-c2cccnc2)c(-c2ccnc3ccccc23)s1 [GW684083]
[9]
  Kd: > 10000 nM
[2]
  %Inh: 57%
[3]
  %Inh: 0%
[4]
  %Inh: 0%

## CNc1nccc(-c2c(-c3ccc(F)cc3)ncn2C2CCN(C)CC2)n1 [SB-222903]
[5]
  Kd: 53 nM
[2]
  %Inh: 0%
[3]
  %Inh: 34%
[4]
  %Inh: 6%

## C[C@@H]1CCN(C(=O)CO)C[C@@H]1N(C)c1ncnc2[nH]ccc12
[10]
  Kd: 110 nM
[2]
  %Inh: 8%
[3]
  %Inh: 35%
[4]
  %Inh: 0%

## CC(C)N1CCC(n2cnc(-c3ccc(F)cc3)c2-c2ccnc(N)n2)CC1 [SB-223132]
[5]
  Kd: 160 nM
[2]
  %Inh: 9%
[3]
  %Inh: 50%
[4]
  %Inh: 19%
